From PubChem BioAssay (EPA / NIEHS)
Values joined by “and” are separate entries in the source; they are usually repeats but may differ in a detail not shown here. Equal values may be shown once. Some structures have more than one record in an assay (separate samples or runs), and their calls can disagree. Active and inactive are the calls of the source. The calls were made as follows: active = hit-call score of the fitted dose curve at least 0.9, where 1 is the maximum; inactive = score below 0.9.

Assay: CCTE_Shafer_MEA_dev_per_burst_interspike_interval: CCTE's Neural Network Formation Assay for Burst Interspike Interval, Shafer Lab (AID 2284044);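 also: mean spike spacing inside bursts as AUC over recordings on days 5 7 9 12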;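 as to AC50: potency for a decrease of within-burst interspike interval below DMSO level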
Method: CCTE_Shafer_MEA_dev assay is conducted using Axion Biosystems 48 well microelectrode array (MEA) plates and Maestro recording system. Each well of the MEA plate contains a grid of 16 microelectrodes embedded in the culture surface. Electrically active cells, such as neurons, can be cultured over the electrodes, and electrical activity in these cells can be recorded extracellularly. The spontaneous firing of neurons is captured from each electrode on a microsecond timescale providing both temporally and spatially precise data. […] The CCTE_Shafer_MEA_dev assay uses primary cultures of rat cortical neurons. Recordings are made on days post-plating 5, 7, 9 and 12. As these cultures mature over time, neural networks develop functional activity and form cohesive networks in which electrical activity can be highly coordinated. CCTE_Shafer_MEA_dev_per_burst_interspike_interval is 1 of 19 assay components of the CCTE_Shafer_MEA_dev assay. It measures the average time interval between spikes (action potential firings) within a single-electrode burst (temporally-clustered group of spikes) during a recording in a microelectrode array (MEA) using Axion Biosystems Maestro 768 channel amplifier with the AxIS adaptive spike detector. The mean inter-spike interval within bursts is averaged across the actively bursting electrodes to report a well-mean value. To collapse across multiple recordings made on days post-plating 5, 7, 9 and 12, the trapezoidal area-under-the-curve of the component is calculated.Data from the assay component CCTE_Shafer_MEA_dev_per_burst_interspike_interval was analyzed into 1 assay endpoint. This assay endpoint, CCTE_Shafer_MEA_dev_per_burst_interspike_interval, was analyzed in the negative analysis fitting direction relative to DMSO as the negative control and baseline of activity. Using a type of functional reporter, gain or loss-of-signal activity can be used to understand electrical activity.
On the day prior to culture, each well was coated thoroughly with 150 uL of 0.05% polyethyleneimine (PEI, Sigma Cat P3143) in 50 mM HEPES (Sigma Cat H7523) at a pH of 8. The plate was incubated at 37C for one hour. PEI was rinsed out with 500 uL of sterile water three times. Plates were stored at 4C until the day of culture. This culture was plated at a seeding density of 1.5 x 10^5 cells/well on a 48-well MEA plate, prepared as described above. Cells were administered via a 25 uL media/laminin ([…]; Sigma Cat L2020-1MG) drop directly onto the microelectrode array, as adding the cells with the laminin results in better attachment than pre-coating with laminin. After 2 hours, an additional 475 uL of cortical media was added and the cells returned to the incubator. Exposure starts at day 0 of plating and is continued over twelve days of network development until the experiment is terminated. Cells are fed with fresh medium on DIV 5 and 9, following the recordings on those days. The entire volume of media in the well is exchanged and any vehicle or compound treatment is renewed. Complete details are found in OP-NHEERL/ISTD/SBB/TJS/2015-03-r0 (available on request, email shafer.tim@epa.gov). Measurement of the electrical activity is non-invasive, and recordings can be made from the same plate over multiple different days of the culture. In cortical neurons, this allows for the measurement of extracellular action potentials over the period during which networks form in the MEA plate.
For `Cn1cc[nH]c1=S`, the outcome was “inactive”.
In the case of `c1ccc2c(c1)-c1cccc3c1c-2cc1ccccc13`, the outcome is reported as “inactive”.
In the case of `OC(O)(C(F)C(O)(O)C(F)(F)F)C(F)(F)F`, the outcome is reported as “inactive”.
In the case of `C[C@]12C=CC(=O)C=C1CC[C@H]1[C@@H]3C[C@@H](O)[C@](O)(C(=O)CO)[C@@]3(C)C[C@H](O)[C@@]12F`, the outcome is reported as “inactive”.
In the case of `OC(Cn1cncn1)(Cn1cncn1)c1ccc(F)cc1F`, the outcome is reported as “inactive”.
For `COc1cc2c(c(OC)c1OC)-c1ccc(OC)c(=O)cc1[C@@H](NC(C)=O)CC2`, the AC50 was 6.47 nM (active).
For `Nc1ccn([C@@H]2O[C@H](CO)[C@@H](O)[C@@H]2O)c(=O)n1`, the AC50 was 254 nM (active) and the outcome was “inactive”.
In the case of `CCN(CC)C(=S)SSC(=S)N(CC)CC`, the AC50 is reported as 157 nM (active) and 39.7 nM (active).
With `FC(F)(F)COC(OCC(F)(F)F)OCC(F)(F)F` the outcome was “inactive”.
With `CCCC(CCC)C(=O)O` the outcome was “inactive”.
In the case of `NCC(F)(F)C(F)(F)C(F)(F)C(F)(F)F`, the outcome is reported as “inactive”.
In the case of `c1ccc2cc3ccccc3cc2c1`, the outcome is reported as “inactive”.
For `NC(=O)N1c2ccccc2C=Cc2ccccc21`, the outcome was “inactive”.
For `FC(F)(F)C(F)(F)C(F)(F)C(F)(F)C(F)(F)C(F)(F)I`, the outcome was “inactive”.
With `O=C(Cl)C(F)(F)C(F)(F)C(F)(F)C(=O)Cl` the outcome was “inactive”.
With `CC[C@H](C)C(=O)O[C@H]1C[C@H](O)C=C2C=C[C@H](C)[C@H](CC[C@@H](O)C[C@@H](O)CC(=O)O)[C@H]21` the outcome was “inactive”.
With `CCOc1ccc2[nH]cc(C(=O)NCc3ccccc3)c(=O)c2n1` the outcome was “inactive”.
In the case of `NNC(=O)c1ccncc1`, the outcome is reported as “inactive”.
For `OCCC(F)(F)C(F)(F)C(F)(F)C(F)(F)F`, the outcome was “inactive”.
